Measured values taken from PubChem BioAssay AID618 (Sanford-Burnham Center for Chemical Genomics, 2007).
The campaign covered roughly 87,000 compounds. About 540 (0.62%) were called active. How the calls were made is not given here. Shown is part of a subset that was picked to be rich in actives. A call without a number means that no potency is given here. Potency and affinity values are given separately.

Assay: inhibitors of MT1-MMP promoter transcription, cell-based, luciferase reporter, luminescence (AID 618);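 further: actives suppress MT1-MMP promoter-driven transcription so potencies describe inhibitors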
Conditions: MT1-MMP promoter luciferase reporter cells

| Structure (SMILES) | outcome |
| --- | --- |
| Clc1cc(NCc2cccs2)ccc1N1CCOCC1 | inactive |
| C#CC[N+]1(CC#Cc2ccccc2)CCOCC1 | inactive |
| COc1cccc(-n2nnnc2SCC(=O)NC2CCCC2)c1 | inactive |
| O=C1/C(=C/c2ccccc2)CCCc2ccccc21 | inactive |
| COC(=O)C(Cc1cnc(Cl)s1)(C(=O)OC)c1ccc([N+](=O)[O-])cc1 | inactive |
| CCOC(=O)N1CCN(c2nc(-c3ccc(OC)cc3)no2)CC1 | inactive |
| COc1ccc2nc(NC(=O)c3ccoc3C)sc2c1 | inactive |
| COc1cccc(NC(=O)CSc2nnc(-c3ccoc3C)n2CC2CCCO2)c1 (configuration not stated) | inactive |
| COc1ccc(-n2c(Cc3cccn3C)nnc2SCC(=O)Nc2cccc(F)c2)cc1 | inactive |
| COCCn1c(CNc2ccc(F)cc2)nnc1SCC(=O)Nc1ccc(OC)cc1OC | inactive |
| O=C(NCCOc1ccccc1)c1ccc2c(c1)OCO2 | active |
| Cc1nnc(NC2=NCCCCC2)o1 | inactive |
| Cc1cc(C)cc(OCc2nc3ncc(Br)cc3[nH]2)c1 | inactive |
| Cc1nnc(NC(=O)C2COc3ccccc3O2)s1 (configuration not stated) | inactive |
| COC(=O)C1=C(C)NC(C)=C(C(=O)OC)C1c1ccc2ccccc2n1 | inactive |
| Cn1cc(C(=O)c2ccccc2)cc1-c1nc2ccccc2n1C | inactive |
| CC(=O)Nc1ccc(-c2nnn(CC(=O)c3ccccc3)n2)cc1Cl | inactive |
| CCc1ccc2[nH]c(=O)c(C(c3nnnn3Cc3ccccc3)N3CCOCC3)cc2c1 (configuration not stated) | inactive |
| CNC(=O)[C@@]1(Cc2ccccc2)C=C[C@@H](C)N1C(=O)OC | inactive |
| O=C(O)c1cccc(COc2ccccc2Cl)c1 | active |
| CCN(CC(O)Cn1c2ccccc2c2ccccc21)S(=O)(=O)c1ccc(C)cc1 (configuration not stated) | inactive |

| Structure (SMILES) | outcome |
| --- | --- |
| COC(=O)c1ccc(-c2nc3ccccc3o2)cc1 | inactive |
| COc1ccc(C2=NN(CN3C(=O)C(=O)c4ccccc43)C(c3ccc(C)cc3)C2)cc1 (configuration not stated) | inactive |
| COC(=O)c1ccccc1NC(=O)C1CC=CCC1C(=O)O (configuration not stated) | inactive |
| O=C(Nc1nc(-c2ccc3c(c2)OCO3)cs1)C1COc2ccccc2O1 (configuration not stated) | inactive |
| CCCC(=O)c1ccc(N2CCOCC2)c(F)c1 | inactive |
| CN1/C(=C\C(=O)COC(=O)CN2C(=O)C3CC=CCC3C2=O)C(C)(C)c2ccccc21 (configuration not stated) | inactive |
| O=C(NCCN1CCN(Cc2ccccc2Cl)CC1)Nc1ccccc1 | inactive |
| Cc1[nH]c2ccc(C(=O)O)cc2c1C | inactive |
| CCOc1ccc(OCc2cccc(C(=O)N3CCOCC3)c2)cc1 | active |
| COC(=O)c1ccccc1NC(=O)c1ccc(-c2cccc(Cl)c2)o1 | inactive |
| O=S(=O)(NCc1ccc(Cl)cc1)c1cnc[nH]1 | inactive |
| COc1cc(NC(=O)CN(c2ccc(C)cc2)S(=O)(=O)c2c(C)nn(C)c2C)cc(OC)c1 | inactive |
| COc1ccc(NC(=O)c2nc3nccc(C)n3n2)cn1 | inactive |
| COc1ccc(-c2cc3nc(C)cc(C)n3n2)cc1 | inactive |
| O=C(NC(NC1CCS(=O)(=O)C1)C(=O)c1ccccc1)c1ccc(Cl)cc1 (configuration not stated) | inactive |
| O=c1cc(CO)oc(CN2CCN(c3ccccc3F)CC2)c1O | inactive |
| Cc1ccc(SCc2nc(-c3ccccn3)no2)cc1 | inactive |
| c1ccc(Nc2ccccc2Nc2ccccn2)nc1 | inactive |
| O=C(CN1CCN(c2ccccn2)CC1)N1c2ccccc2Sc2ccc(C(F)(F)F)cc21 | inactive |
| CCOC(=O)CS(=O)(=O)c1nc(-c2ccccc2)cc(C(F)(F)F)n1 | inactive |
| COc1cccc(Oc2nnnn2-c2ccccc2)c1 | inactive |

| Structure (SMILES) | outcome |
| --- | --- |
| O=C1CCCC2=C1C(Cc1ccccc1)C1=C(CCCC1=O)O2 | inactive |
| COCCn1c(C)cc(C(=O)COc2nc3ccccc3nc2C)c1C | inactive |
| Clc1cc(Cl)c(OCc2nc(-c3ccccn3)no2)cc1Cl | inactive |
| Cc1cc(-c2csc(N)n2)c(C)n1C | inactive |
| COc1ccc(Nc2cc(C)nc3nc(C)nn23)cc1Cl | inactive |
| O=C1CCCCCN1C(=O)c1ccc(C(=O)N2CCCCCC2=O)cc1 | inactive |
| CCOC(=O)c1ccc(N2C(=O)CC(N3CCC(C(N)=O)(N4CCCCC4)CC3)C2=O)cc1 (configuration not stated) | inactive |
| C/C=C/COC(=O)c1[nH]c2c(c1C)C(=O)CC(c1ccc(N(C)C)cc1)C2 (configuration not stated) | inactive |
| O=C(CN1CCCCC1)N1c2ccccc2CCc2ccccc21 | inactive |
| CCCCOC(=O)Nc1ccc(C(N)=O)cc1 | inactive |
| Cc1cc(C)n(-c2ccc(C(=O)Nc3nc4ccccc4s3)cc2)n1 | inactive |
| CCc1nnc(NC(=O)CSc2nc3c(cc2C#N)CCC3)s1 | inactive |
| O=C(Nc1ccc(NC(=O)C2CC2)nc1)c1ccco1 | inactive |
| CCn1ncc(Br)c1C(=O)Nc1ccc(Cl)cn1 | inactive |
| CCOC(=O)Nc1sc(C(=O)N(CC)CC)c(C)c1C(=O)OCC | inactive |
| O=C1C(C=Nc2ccccc2O)=C(O)c2ccccc21 | inactive |
| O=C(Nc1nc2ccccc2s1)c1ccc(Cl)s1 | inactive |
| Cc1nc2ccccc2c(=O)n1C1CCCCCC1 | inactive |
| CCOc1ccccc1-c1nnc(SCC(=O)Nc2ccccc2)o1 | inactive |
| COc1cc(N2CCCC2)c(OC)cc1/C=c1/sc2nc3ccccc3n2c1=O | inactive |
